PubChem BioAssay AID1813 (Broad Institute, 2009)
Among all 300,000 compounds or so, about 2,500 (0.83%) were called active. For the sample, actives were picked, then their nearest neighbours and some compounds at random. Unmarked numbers belong to inactive results. Rule as the data show it: active = inhibition above about 60%; inconclusive = no clear call, values can overlap the other calls; inactive = below that.

Assay: MLPCN primary screen, SNCA 5' untranslated region (AID 1813);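 also: H4 neuroglioblastoma cells stably carrying SNCA 5'UTR luciferase fusion; 0% = DMSO wells and 100% = positive control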
Conditions: alpha-synuclein 5'UTR reporter, inhibitor activity; active compounds read high; tested at 7.5 µM

Row | Structure (SMILES) | inhibition
1 | Cc1nc2cccnc2nc1C | -3.08%
2 | CCC(=O)Nc1ccc2nc(C)n(Cc3ccccc3Cl)c(=O)c2c1 | 11.1%
3 | CC(C)(C)c1ccc(OC2=CS(=O)(=O)c3ccccc32)cc1 | -110%
4 | O=C(NCc1cccnc1)C12CC3CC(CC(C3)C1)C2 | 16.2%
5 | COc1ccc(/C=C2\SC(=S)N(CCCC(=O)NC3CCCC3)C2=O)cc1OC | 83.7% (active)
6 | O=C(N[C@@H](Cc1ccccc1)C(=O)OCc1ccccc1)c1nc[nH]c1C(=O)NC1CCNCC1 | -8.61%
7 | COc1cccc2c(N/N=C/c3ccco3)cc(C)nc12 | -38.3%
8 | CCC(C)Cn1c(O)cc2nn(-c3nc4ccccc4s3)c(=O)c-2c1C (stereo unspecified) | 97.8% (active)
9 | NS(=O)(=O)c1ccc(NC2=CC(c3ccc(F)cc3)N(c3ccc(S(N)(=O)=O)cc3)C2=O)cc1 (stereo unspecified) | 15.1%
10 | CCOC(=O)c1cnc(-n2nc(C)cc2C)nc1NNc1cc(C)nc(-c2ccccc2)n1 | 105% (active)
11 | Cc1ccc(OCC(=O)Nc2ccccc2Sc2ccc(Cl)cc2)c([N+](=O)[O-])n1 | 4.28%
12 | NC(=O)COC(=O)c1ccc2c(c1)C(=O)N(Cc1ccco1)C2=O | -5.55%
13 | COC(=O)c1scc(C)c1NC(=O)CSc1ccc(Cl)cc1 | 14.7%
14 | C=CCn1c(C)cc(C(=O)CN2C(=O)c3ccccc3C2=O)c1C | 47.1%
15 | CC(=O)c1ccc(Oc2cc(C)nc(-n3nc(C)cc3C)n2)cc1 | 80.1% (active)
16 | CCCCCc1ccc(-c2ccc(C(=O)O)cc2)nc1 | -19.1%
17 | O=C(CN1CCN(c2ccccn2)CC1)N1CCc2ccccc21 | -26.8%
18 | CCOc1cccc(OCCCOc2cccc3cccnc23)c1 | 5.95%
19 | Cc1cccc(-c2nc(Nc3ccc(O)cc3)c3ccccc3n2)c1 | 2.9%
20 | CCOC(=O)N1CCN(S(=O)(=O)c2ccc(Br)cc2)CC1 | -14.3%
21 | CCC(C)(C)c1ccc(Oc2ccc(NC(=O)COC(=O)C3=COCCO3)cc2)cc1 | 90.6% (active)
22 | CCOc1cc(N2CCOCC2)c(OCC)cc1NC(=O)c1cc(C)nc2ccccc12 | 7.38%
23 | CCOC(=O)CSC1=C(C#N)C(c2sccc2C)CC(=O)N1 (stereo unspecified) | 75% (active)

Row | Structure (SMILES) | inhibition
24 | O=C1CCCc2c1[nH]c1ccc(Br)cc21 | 89% (active)
25 | CSc1nc2ccc(S(=O)(=O)N3CCc4ccccc43)cc2s1 | 1.39%
26 | Cc1onc(-c2ccccc2Cl)c1C(=O)N(Cc1ccc(N(C)C)cc1)C(C)C | 73.1% (active)
27 | CCC(=O)NC(Nc1nc2ccc(C)cc2s1)(C(=O)OC)C(F)(F)F (stereo unspecified) | 13%
28 | S=C(c1ccccc1)N1CCCC1 | 4.96%
29 | CN(CC(=O)O)S(=O)(=O)c1ccc2oc3ccccc3c2c1 | -11.7%
30 | COc1cccc(Oc2ccc(N)cc2)c1 | 5.65%
31 | c1ccc(NCc2cccc3ccccc23)nc1 | 19.1%
32 | COc1c(C)c2c(c(O)c1C/C=C(\C)CCC(=O)O)C(=O)OC2 | 76.6% (active)
33 | COc1ccc(/C=C2\SC(=S)N(CCC(=O)Nc3cccc(C(=O)O)c3)C2=O)cc1OC | 6.81%
34 | COc1ccc(Nc2ccc([N+](=O)[O-])cn2)cn1 | 8.18%
35 | Cc1n[nH]c(=O)c2c(NC(=O)CSc3ccccc3F)oc(C)c12 | -9.19%
36 | O=C1c2ccccc2C(=O)N1Cc1cc(-c2ccccc2Cl)no1 | 15.2%
37 | O=C(c1ccc(Cl)cc1)N1N=C(c2ccccn2)CC1(O)C(F)(F)F (stereo unspecified) | 68.6% (active)
38 | CCCC1=Nc2cc(C(=O)NCc3ccco3)ccc2Sc2ccccc21 | 87.6% (active)
39 | CCCCn1ccnc1C(=O)c1cccc(S(=O)(=O)N2c3ccccc3CC2C)c1 (stereo unspecified) | 4.82%
40 | C(=N\Nc1ccc2ccccc2n1)/c1ccc2c(c1)OCO2 | 88.2% (active)
41 | Cc1ccc2nc(-c3ccc(Br)cc3)cn2c1 | 63.2% (active)
42 | COc1cc(NC(=O)C2=C(C)OCCS2)c(Cl)cc1C(=O)NCCN1CCN(C)CC1 | -14%
43 | Brc1ccc(-c2csc(N/N=C/c3ccc4c(c3)OCO4)n2)cc1 | -59.4%
44 | CCOCCCN(C)C1CCN(C(=O)c2oc3ccccc3c2NC(=O)COc2cccc(C)c2)CC1 | 45.5%
45 | CCO[C@H]1OC(C(=O)N2CCN(Cc3ccccc3)CC2)=C[C@@H](c2cn(C(C)=O)c3ccccc23)[C@@H]1CCCO | 14.2%
46 | CSc1ncc(Sc2ccccc2)c(C(=O)O)n1 | 9.17%

Row | Structure (SMILES) | inhibition
47 | Cc1nc2ccccc2nc(=O)c1NNc1ccc([N+](=O)[O-])cc1 | -109%
48 | COc1ccc(N2CCN(C(=O)CNC(=O)c3ccc(Br)o3)CC2)cc1 | 0.266%
49 | COC(=O)c1ccc(NS(=O)(=O)c2cc3c4c(c2)C(C)C(=O)N4CCC3)cc1 (stereo unspecified) | 8.87%
50 | CN(C)c1ccc(C(CNC(=O)c2ccc(F)cc2)c2c[nH]c3ccccc23)cc1 (stereo unspecified) | 4.86%
51 | Cc1nn(C)c(C)c1CN(C(=O)CCc1nnc(Cc2c[nH]c3ccccc23)o1)C(C)C | 13.9%
52 | CC(=O)N1C(C)c2ccccc2C(C)(C)CC12CCCCC2 (stereo unspecified) | -9.23%
53 | Cc1cccc2cc3c(N)c(C(=O)N4CCCc5ccccc54)sc3nc12 | 85.2% (active)
54 | Cc1ccc(NC(=O)CCC(=O)c2ccc(Br)cc2)cc1 | 1.65%
55 | COc1ccc(-c2cn3ccsc3n2)cc1 | -105%
56 | Cc1cc(C(=O)Cn2cnc3cc([N+](=O)[O-])ccc3c2=O)c(C)n1CC1CCCO1 (stereo unspecified) | -21.1%
57 | COc1cc(SC)ccc1C(=O)Nc1cc(C)ccn1 | -8.42%
58 | CC12CN3CCN(CC(C3)/C1=N\NC(=O)c1ccccc1N)C2 | -83.3%
59 | Nc1nonc1-c1nc2ccccc2n1Cc1ccc(F)cc1 | 49%
60 | Cn1c(N)c(C(=O)COC(=O)c2ccccc2NCc2ccco2)c(=O)n(C)c1=O | 6.96%
61 | Cc1ccc(Cl)cc1NC(=O)c1ccccn1 | -44%
62 | O=C(CCN1C(=O)c2ccncc2C1=O)Nc1cc(F)ccc1F | 10.3%
63 | CCCCCN(C(=O)NC(=O)Nc1ccccc1C)S(C)(=O)=O | -36.2%
64 | CCOC(=O)c1c(C)[nH]c(C)c1S(=O)(=O)N(C)CC(=O)Nc1ccccc1C | 23%
65 | Cc1ccc2nc(-c3ccncc3)cc(C(=O)Nc3ccc(OC(F)F)cc3)c2c1 | 67.6% (active)
66 | Cc1cccnc1NC(=O)c1cccc(S(=O)(=O)N2CCN(c3ccc(F)cc3)CC2)c1 | 26.9%
67 | Nc1ccc2nn(-c3ccc(Cl)cc3)nc2c1 | -27.3%
68 | COc1ccc(-c2oc3ncn(Cc4ccco4)c(=N)c3c2-c2ccc(OC)cc2)cc1 | 36%
69 | OCCN1CCN(c2nnc(-c3ccccc3)c3ccccc23)CC1 | 18.9%

Row | Structure (SMILES) | inhibition
70 | COCc1cc(=O)[nH]c(SC)n1 | -10.1%
71 | O=C(N/N=C/c1ccoc1)c1ccc(Cl)cc1Cl | -0.701%
72 | Cc1cc(OC(=O)c2ccc(OC(C)C)cc2)c([N+](=O)[O-])c(=O)[nH]1 | -3.29%
73 | CCC(C(=O)OC)n1cnc2c(oc3ccccc32)c1=O (stereo unspecified) | 16.1%
74 | CN(c1ccc2nc3ccccc3c(=O)n2n1)C1CCCCC1 | 119% (active)
75 | Cc1cc(C(=O)CCl)c(C)n1CC1COc2ccccc2O1 (stereo unspecified) | 21.1%
76 | O=C(CCCO)N/N=C/c1cc(Br)ccc1O | -18.4%
77 | CC(NC(=O)c1cccc2ccccc12)c1ccc2c(c1)CCCC2 (stereo unspecified) | 5.38%
78 | OCCCNc1nccc(-c2cc(Nc3cccc(Cl)c3)ncn2)n1 | 73.3% (active)
79 | COc1ccc2sc(N(CCCN(C)C)C(=O)c3ccc(S(=O)(=O)N(C)C4CCCCC4)cc3)nc2c1 | -20%
80 | O=C1C(=O)N(CCCO)C(c2ccccc2)/C1=C(\O)c1ccc(Br)cc1 (stereo unspecified) | 4.06%
81 | CC12CCC(C(=O)N(c3cccc(Cl)c3)C1=O)C2(C)C (stereo unspecified) | 15.6%
82 | Cc1cc(NC(=O)CN2CCCC(C)C2)n(-c2nc3ccccc3s2)n1 (stereo unspecified) | 27.7%
83 | CCOc1cc(/C=N/NC(=O)CN2CCCCC2)ccc1O | 1.96%
84 | COC(=O)Cc1csc(/N=C/c2c(O)n(-c3cccc(C(F)(F)F)c3)c(=O)c3ccccc23)n1 | 81.8% (active)
85 | CCn1c(CNC(=O)c2cc(OC)c(OC)c(OC)c2)cc2cc(C)ccc21 | -1.14%
86 | COC(=O)C(C)n1cnc2c(nnn2-c2cccc(Cl)c2)c1=O (stereo unspecified) | -6.77%
87 | O=C(COC(=O)c1ccc(Cl)nc1)NCc1ccc2c(c1)OCO2 | 17.3%
88 | Cc1ccc(CN2CCN(Cc3ccc4ncccc4c3)CC2CCO)cc1 (stereo unspecified) | -3.25%
89 | COc1cccc(/C=N/NC(=O)c2[nH]nc3c2CCc2ccccc2-3)c1O | 76.4% (active)
90 | Cc1nc(N2CCCCC2)sc1C=O | 10.9%
91 | CCCOc1ccc(C(=O)C(CCC(CNCC)C(=O)c2ccc(OCCC)cc2)CNCC)cc1 (stereo unspecified) | 107% (active)
